The target in assay [1] is COP9 signalosome complex subunit 5 (Homo sapiens) (UniProt Q92905). As to the kind of experiment: blockers of CSN-driven cullin deneddylation – biochemical, fluorescence polarization, single concentration, SCF-Nedd8OG substrate, confirmation (AID 720654; in the data active means inhibition above about 50%;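 further: 0% = DMSO with enzyme and 100% = no enzyme wells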). As to conditions: Csn5 deneddylation of SCF-Nedd8OG, 90 min, at 16.6 µM, stronger effect = higher value. On the technique in general: Polarisation of emitted light reports the rotation of a fluorescent probe.

For assay [2], the target named is 72 kDa type IV collagenase (Homo sapiens) (UniProt P08253). Briefly: human MMP-2 inhibitors, single-point check – biochemical, fluorescence, single concentration, counter-screen for CSN deneddylation inhibitor project, confirmation (AID 720655;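 active means corrected plate-normalized z-score of 5 or more, or -5 or less, or inhibition of 15% or more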;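 further: plate controls were DMSO wells with enzyme for no effect and buffer wells lacking MMP-2 for full effect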). As to conditions: recombinant MMP-2, FRET substrate fluorescence, 60 min; at 16.6 µM. (Counterscreens check selectivity or assay interference.)

Assay [3] has as its target Prothrombin (Bos taurus) (UniProt P00735). Briefly: thrombin cleavage blockers, FP readout – biochemical, fluorescence polarization, single concentration, counter-screen for CSN deneddylation inhibitor project, confirmation (AID 720656;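 active means inhibition at or above a set limit, with a fluorescence interference ratio between 0.5 and a set maximum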). The conditions noted are these: bovine thrombin cleavage of Ub4-pepOG, at 16.6 µM, stronger effect = higher value.
The target in assay [4] is Tumor necrosis factor receptor superfamily member 10B (Homo sapiens) (UniProt O14763). As to the kind of experiment: viability loss of caspase-8 NB7 cells with TRAIL – with/without TRAIL, luminescence panel, confirmation (AID 651596). The conditions noted are these: NB7 neuroblastoma + caspase-8, TRAIL sensitization, NB7 Caspase-8, with TRAIL, mean of runs, at 10 µM, stronger effect = higher value.

Test in assay [5]: as above
As to conditions: NB7 neuroblastoma + caspase-8, without TRAIL, NB7 Caspase-8, without TRAIL, mean of runs, at 10 µM.

The target of assay [6] is Tumor necrosis factor receptor superfamily member 10B (Homo sapiens) (UniProt O14763). Briefly: compound enhancement of TRAIL-induced cell killing – NB7 cells plus caspase-8, luminescence, panel, dose response (AID 652002). As to conditions: NB7 neuroblastoma +caspase-8, TRAIL sensitization, luminescence viability, NB7+Caspase-8, with TRAIL, run 1; at 12.5 µM (top of the series).

Assay [7] shares this target. Described as above. As to conditions: NB7 neuroblastoma +caspase-8, TRAIL sensitization, luminescence viability, NB7+Caspase-8, with TRAIL, run 2; at 12.5 µM (top of the series).
Test in assay [8]: as above
The conditions noted are these: NB7 neuroblastoma +caspase-8, no TRAIL, compound-alone cytotoxicity counter-screen, luminescence viability, NB7+Caspase-8, run 1; at 12.5 µM (top of the series) unless noted.

Test in assay [9]: as above
As to conditions: NB7 neuroblastoma +caspase-8, no TRAIL, compound-alone cytotoxicity counter-screen, luminescence viability, NB7+Caspase-8, run 2; at 12.5 µM (top of the series) unless noted.

This note sets out measurements from PubChem BioAssay.

The list shows a part of the results. Calls of active or inactive are those of the source. Unless noted, no stated cut-off is given here; in the data, active means activity above about 50%; inactive means the rest.

Chain of 72 kDa type IV collagenase (Homo sapiens) (P08253 whole entry, looked up): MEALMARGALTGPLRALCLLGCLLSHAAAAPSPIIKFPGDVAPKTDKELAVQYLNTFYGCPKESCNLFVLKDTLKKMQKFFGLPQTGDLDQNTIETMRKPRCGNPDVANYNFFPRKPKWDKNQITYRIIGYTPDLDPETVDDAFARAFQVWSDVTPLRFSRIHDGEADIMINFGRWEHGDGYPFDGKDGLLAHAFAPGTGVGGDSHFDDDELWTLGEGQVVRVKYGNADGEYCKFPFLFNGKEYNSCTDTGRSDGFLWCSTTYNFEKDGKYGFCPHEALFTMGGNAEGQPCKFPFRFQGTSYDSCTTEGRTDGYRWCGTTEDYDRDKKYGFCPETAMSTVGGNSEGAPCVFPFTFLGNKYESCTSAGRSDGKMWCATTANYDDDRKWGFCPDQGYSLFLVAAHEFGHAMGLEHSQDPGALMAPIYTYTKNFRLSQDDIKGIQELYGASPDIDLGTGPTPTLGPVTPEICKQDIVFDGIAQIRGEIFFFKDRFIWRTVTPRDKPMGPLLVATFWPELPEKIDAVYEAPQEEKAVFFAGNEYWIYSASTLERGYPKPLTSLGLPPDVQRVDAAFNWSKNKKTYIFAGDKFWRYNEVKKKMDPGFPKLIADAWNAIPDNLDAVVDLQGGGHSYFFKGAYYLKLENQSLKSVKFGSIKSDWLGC
Chain of Tumor necrosis factor receptor superfamily member 10B (Homo sapiens) (O14763 whole entry, looked up): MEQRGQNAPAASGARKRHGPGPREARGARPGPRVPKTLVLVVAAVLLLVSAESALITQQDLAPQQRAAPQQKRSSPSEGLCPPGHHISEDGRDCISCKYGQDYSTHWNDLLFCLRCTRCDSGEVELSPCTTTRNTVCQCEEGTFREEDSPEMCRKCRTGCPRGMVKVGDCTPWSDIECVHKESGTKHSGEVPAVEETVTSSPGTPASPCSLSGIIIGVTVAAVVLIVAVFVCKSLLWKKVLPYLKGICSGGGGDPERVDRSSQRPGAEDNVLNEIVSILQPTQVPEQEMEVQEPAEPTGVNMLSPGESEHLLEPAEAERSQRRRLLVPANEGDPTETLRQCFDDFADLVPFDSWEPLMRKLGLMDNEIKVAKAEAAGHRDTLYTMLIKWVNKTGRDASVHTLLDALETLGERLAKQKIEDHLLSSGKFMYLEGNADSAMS
Chain of Prothrombin (Bos taurus) (P00735 whole entry, looked up): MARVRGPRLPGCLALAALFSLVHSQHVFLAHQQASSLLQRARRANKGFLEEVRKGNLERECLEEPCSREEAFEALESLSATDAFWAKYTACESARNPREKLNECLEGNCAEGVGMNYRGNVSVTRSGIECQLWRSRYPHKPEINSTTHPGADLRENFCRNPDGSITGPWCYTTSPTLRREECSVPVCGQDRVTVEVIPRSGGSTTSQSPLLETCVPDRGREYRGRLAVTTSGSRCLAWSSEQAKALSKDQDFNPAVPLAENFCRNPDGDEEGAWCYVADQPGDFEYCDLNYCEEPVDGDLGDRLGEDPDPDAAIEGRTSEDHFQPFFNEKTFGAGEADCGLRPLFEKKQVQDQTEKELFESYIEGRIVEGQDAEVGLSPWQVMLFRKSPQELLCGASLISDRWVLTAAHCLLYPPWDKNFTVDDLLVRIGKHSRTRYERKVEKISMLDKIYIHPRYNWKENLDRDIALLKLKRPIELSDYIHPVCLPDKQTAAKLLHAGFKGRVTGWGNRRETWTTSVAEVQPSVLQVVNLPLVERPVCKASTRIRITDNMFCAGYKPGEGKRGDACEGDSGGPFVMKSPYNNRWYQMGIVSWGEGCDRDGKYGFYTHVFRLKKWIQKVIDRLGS
Chain of COP9 signalosome complex subunit 5 (Homo sapiens) (Q92905 whole entry, looked up, one chain of several): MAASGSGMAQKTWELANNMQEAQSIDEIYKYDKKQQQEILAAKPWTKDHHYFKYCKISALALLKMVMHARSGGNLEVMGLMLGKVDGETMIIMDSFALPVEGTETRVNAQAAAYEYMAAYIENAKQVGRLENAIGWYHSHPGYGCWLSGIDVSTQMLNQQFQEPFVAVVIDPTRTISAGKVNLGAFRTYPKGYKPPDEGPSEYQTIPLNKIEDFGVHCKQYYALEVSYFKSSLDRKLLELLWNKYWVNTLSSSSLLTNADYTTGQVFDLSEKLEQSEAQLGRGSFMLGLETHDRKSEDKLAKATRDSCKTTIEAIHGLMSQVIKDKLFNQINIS

In the case of `O=C(O)C(c1ccccc1)N1C(=O)/C(=C\c2ccc(-c3cccc(Cl)c3)o2)SC1=S` (configuration not stated), the inhibition is 14.6% (inactive) in assay [1], -20.6% (inactive) in assay [2] and 51.9% (active) in assay [3].

On to `COc1cc(/C=C2/C(=O)NN(c3cccc(Cl)c3)C2=O)cc(Br)c1O`, for which the inhibition in [1] was 27.3% (inactive); in [2] it was -17.1% (inactive); in [3], 36.3% (active).

Take `COC(=O)CSc1nc2cc(C)ccc2cc1C#N`: the activity in [4] amounted to 63.1%; in assay [5] it was 53.9%. In addition, the activity, % sensitization stood at 45.7% in [6], 53.4% in assay [7], 15.2% in [8] and 24.1% in assay [9].

On to `Cc1ccnc(NC(=O)Nc2ccc3c(c2)OCO3)c1`, for which the activity in assay [4] was 51%; in assay [5] it was 41%. In addition, the activity, % sensitization in assay [6] was 40.8%; in [7], 17%; in assay [8], 0.866%; in [9], -33.8%.

Turning to `CC(C)(C)C1C/C(=C/c2ccco2)C(=O)/C(=C/c2ccco2)C1` (configuration not stated), the inhibition in assay [1] is 71.5% (active); in assay [2], 1.32% (inactive); in assay [3] it was 10.1% (inactive).

Regarding `CC(C)(C)OC(=O)NCc1ccc(NC(=O)c2nc[nH]c2C(=O)N[C@@H](Cc2ccccc2)C(=O)OCc2ccccc2)cc1`, the activity is 63.8% in assay [4] and 11.5% in assay [5]. Besides, the activity, % sensitization in [6] was -11%; in [7], 1.84%; in assay [8], -8.6%; in assay [9], -21.5%.

For `O=C(CSc1nc2ccccc2c(=O)[nH]1)Nc1nc(-c2ccc(Br)cc2)cs1`, the inhibition in [1] is 105% (active); in [2], 16.9% (active); in assay [3] it was -37.2% (inactive).

On to `CSc1ccc(/C=C/c2ccc3cccc(O)c3n2)cc1`, for which the activity in [4] was 48.5%; in assay [5] it was 53.9%. For the same compound, the activity, % sensitization in [6] turned out to be 31.9%; in assay [7], 41.1%; in assay [8] it was 23.2%; in assay [9], 36.6%.

Consider `C(=C\c1ccco1)/c1nc2ccccc2[nH]1`, for which the activity in [4] worked out at 57.9%; in [5], 31.6%. The activity, % sensitization in [6] was -0.105%; in assay [7] it was 5.08%; in assay [8] it was -6.68%; in [9], -0.982%.

By inhibition is commonly meant the relative decrease from the control value, in per cent.
